Laboratory results: PubChem BioAssay (NCATS)
Values joined by “and” are separate entries in the source; they are usually repeats but may differ in a detail not shown here. Equal entries are not always repeated. Results filed as inconclusive are left out. Entries that show only a call come without a potency. Active and inactive are the calls of the source. Unless noted, calls come from the whole dose curve; as a rule, active = well fitted curve in the direction sought with a large enough effect; inconclusive = small, poorly fitted or top-dose-only effect, or another doubt; inactive = no such curve, though single readings can be large; an effect the other way counts as inactive or inconclusive.

Experiments:
[1] = Primary qHTS for inhibitors of nuclear receptor binding SET domain protein 2 (NSD2) in an RCH-ACV wild type WT cells (2C) (AID 1645877); note: nearly all actives have a fitted effect of over 70% in size; note: potency is the fitted concentration of half-maximal effect
[2] = target: Catechol O-methyltransferase (Homo sapiens) (UniProt P21964); test: Confirmatory Screen for Target Class Profiling of Small Molecule Inhibitors of Methyltransferases (AID 1745852; calls by dose curve; note: potency is the fitted concentration of half-maximal effect); conditions: MTase-Glo luminescence, SAH detection, recombinant enzyme; measured here: COMT max response; stronger effect = lower value
[3] = target: Guanidinoacetate N-methyltransferase (Homo sapiens) (UniProt Q14353); test: as above; conditions: activity change, negative = inhibition: at 57.3 µM (top of the series) unless noted
[4] = target: Nicotinamide N-methyltransferase (Homo sapiens) (UniProt P40261); test: as above; conditions: MTase-Glo luminescence, SAH detection, recombinant enzyme; measured here: NNMT max response; stronger effect = lower value
[5] = target: Phenylethanolamine N-methyltransferase (Homo sapiens) (UniProt P11086); test: as above; conditions: MTase-Glo luminescence, SAH detection, recombinant enzyme; measured here: PNMT max response; stronger effect = lower value
[6] = target: Glutathione peroxidase 1 (Homo sapiens) (UniProt P07203); test: Primary qHTS Assay for Inhibitors of Recombinant Selenoprotein Glutathione Peroxidase 1 (GPX1) (AID 1845191); note: nearly all actives have a fitted effect of over 65% in size; note: potency is the fitted concentration of half-maximal effect
Procedure, shortened: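 10 nM GPX1 + cpd, 30 min RT; start w/ 1 mM GSH, 0.5 mM cumene hydroperoxide, 0.5 mM NADPH, 100 nM GR, 0.01% BSA; buffer 50 mM Tris-HCl pH 7.5, 2 mM EDTA, 150 mM NaCl; Fl 340/450, 0 & 15 min.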

[7] = target: Phospholipid hydroperoxide glutathione peroxidase GPX4 (Homo sapiens) (UniProt P36969); test: Primary qHTS Assay for Inhibitors of Recombinant Selenoprotein Glutathione Peroxidase 4 (GPX4) (AID 1845192); note: nearly all actives have a fitted effect of over 65% in size; note: potency is the fitted concentration of half-maximal effect
Procedure, shortened: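 NADPH consumption, followed by fluorescence at 340/450 nm between 0 and 15 min, reports GPX4 activity via coupled glutathione reductase (100 nM). Enzyme 200 nM was pre-exposed to compound 30 min; 0.5 mM cumene hydroperoxide and 1 mM GSH served as substrates.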

[8] = target: Luciferin 4-monooxygenase (Photinus pyralis) (UniProt P08659); test: Primary firefly luciferase (FLuc) qHTS assay for identification of artifact compounds. (AID 1845220); note: nearly all actives have a fitted effect of over 60% in size; note: potency is the fitted concentration of half-maximal effect
Procedure, shortened: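 Compounds sat 15 min at room temperature with 10 uM luciferin and 10 uM ATP (pH 7.6 Tris acetate). Firefly luciferase (10 nM final) was then added, and luminescence was read 5 min later. Data normalized to no-enzyme and DMSO controls were Hill-fitted.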

[9] = Primary fluorescence-based thiol-reactive (MSTI) qHTS assay for identification of artifact compounds. (AID 1845221); note: nearly all actives have a fitted effect of over 65% in size; note: potency is the fitted concentration of half-maximal effect
Procedure, shortened: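 One-hour, room-temperature, dark incubation of compound with 4 uM MSTI in PBS (pH 7.4, 2% DMSO) precedes a fluorescence read at 525 nm excitation, 598 nm emission; Hill-equation fitting yields concentration-response values.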

[10] = test system: Nanoluciferase (engineered Oplophorus gracilirostris luciferase); test: Primary Nanoluciferase (NLuc) qHTS assay for identification of artifact compounds. (AID 1845222); note: potency is the fitted concentration of half-maximal effect
Procedure, shortened: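 Luminescence from secreted NLuc (filtered, 1:55-diluted S16 cell medium) read 5 min after Nano-Glo substrate; compounds preincubated 15 min, RT. Hill fits of inhibition normalized to DMSO and no-enzyme.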

[11] = Primary redox qHTS assay for identification of artifact compounds. (AID 1845223)
Procedure, shortened: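 Amplex Red (25 uM) and HRP (250 mU/mL) in HBSS, with compounds for 15 min, then 250 uM DTT for 30 min, room temperature, dark. Fluorescence 525/598 nm read; normalized to DMSO and 10 uM DA3003; Hill fit.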

Glutathione peroxidase 1 (Homo sapiens), sequence (P07203 whole entry, looked up): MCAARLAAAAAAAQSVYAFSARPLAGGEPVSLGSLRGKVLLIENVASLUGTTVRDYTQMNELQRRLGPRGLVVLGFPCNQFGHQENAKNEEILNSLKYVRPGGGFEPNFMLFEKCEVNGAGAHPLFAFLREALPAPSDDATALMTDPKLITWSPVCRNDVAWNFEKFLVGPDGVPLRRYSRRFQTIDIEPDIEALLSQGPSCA
Nicotinamide N-methyltransferase (Homo sapiens), sequence (P40261 whole entry, looked up): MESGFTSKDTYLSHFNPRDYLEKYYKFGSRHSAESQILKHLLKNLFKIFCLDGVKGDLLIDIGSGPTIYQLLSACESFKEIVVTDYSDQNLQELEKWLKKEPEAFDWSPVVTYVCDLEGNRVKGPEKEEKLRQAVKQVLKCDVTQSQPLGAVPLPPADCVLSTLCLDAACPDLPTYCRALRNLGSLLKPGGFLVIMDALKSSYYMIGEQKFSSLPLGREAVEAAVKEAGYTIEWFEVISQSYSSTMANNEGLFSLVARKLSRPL
Catechol O-methyltransferase (Homo sapiens), sequence (P21964 whole entry, looked up): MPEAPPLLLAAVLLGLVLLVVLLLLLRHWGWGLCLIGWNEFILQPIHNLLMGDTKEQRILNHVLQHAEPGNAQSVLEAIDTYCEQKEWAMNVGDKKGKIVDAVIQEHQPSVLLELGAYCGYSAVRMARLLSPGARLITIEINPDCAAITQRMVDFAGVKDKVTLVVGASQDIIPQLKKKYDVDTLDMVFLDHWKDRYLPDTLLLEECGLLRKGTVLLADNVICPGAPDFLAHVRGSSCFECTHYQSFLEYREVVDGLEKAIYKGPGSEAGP
Phospholipid hydroperoxide glutathione peroxidase GPX4 (Homo sapiens), sequence (P36969 whole entry, looked up): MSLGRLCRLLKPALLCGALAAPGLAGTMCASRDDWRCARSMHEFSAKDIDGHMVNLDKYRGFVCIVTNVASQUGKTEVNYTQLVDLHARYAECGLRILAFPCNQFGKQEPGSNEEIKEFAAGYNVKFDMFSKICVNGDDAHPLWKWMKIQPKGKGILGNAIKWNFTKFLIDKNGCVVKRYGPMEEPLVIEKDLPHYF
Phenylethanolamine N-methyltransferase (Homo sapiens), sequence (P11086 whole entry, looked up): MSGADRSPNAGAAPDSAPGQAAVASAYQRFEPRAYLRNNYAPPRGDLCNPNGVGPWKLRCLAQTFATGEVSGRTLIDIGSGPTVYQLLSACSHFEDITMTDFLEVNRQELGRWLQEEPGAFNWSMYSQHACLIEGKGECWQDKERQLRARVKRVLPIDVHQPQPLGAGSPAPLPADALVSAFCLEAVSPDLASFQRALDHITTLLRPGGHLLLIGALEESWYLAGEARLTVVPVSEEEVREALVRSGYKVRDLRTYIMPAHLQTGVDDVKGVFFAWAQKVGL

SMILES	Potency [1]	activity [2]	activity change, negative = inhibition [3]	activity [4]	activity [5]	Potency [6]	Potency [7]	Potency [8]	Potency [9]	Potency [10]	Potency [11]	Potency [3]
COc1cccc(-c2cc(NCc3ccc4c(c3)OCO4)nc(N)n2)c1	163 nM (active)	-1.69%	0%	-16.1%	-2.8%	inactive	inactive	inactive	inactive	inactive	inactive	
CCC(C)C(=O)OC1CC(O)C23C4OCC5(C(O)CC2C1(C)C(O)O4)C3C(=O)C(O)C1(C)C(O)(c2ccoc2)CC2OC251 (configuration not stated)	76.5 nM (active)	-73%	-8.15% [at 19.1 µM]	-4.23%	-2.09%	inactive	inactive	inactive	inactive	inactive	inactive	
O=C(O)c1ccccc1NCCc1ccccc1	inactive											
O=C(O)c1c(O)c(-c2ccccc2)nc2ccccc12	inactive											
C[C@]12C[C@@H](O)[C@@H]3C[C@@]1(O[C@@H]1O[C@H](CO)[C@@H](O)[C@H](O)[C@H]1O)[C@]3(COC(=O)c1ccccc1)C(=O)O2	inactive	-66.1%	0.459% [at 29.8 µM]	0%	6.78%	inactive	inactive	inactive	13 µM (active)	inactive	inactive	
CC1CCC2(CO)C(C(=O)O)=CCCC2C1(C)CCc1ccoc1 (configuration not stated)	inactive	-92.5%	0%	1.37%	1.68%	inactive	inactive	inactive	inactive	inactive		
N#Cc1ccc2[nH]cc(CCCCN3CCN(c4ccc5oc(C(N)=O)cc5c4)CC3)c2c1	16300 nM (active)	-8.1%	-4.3%	-49.2%	-11.6%	inactive	inactive	inactive	inactive	inactive	inactive	
Nc1nc(-n2cc(C(=O)O)c(=O)c3cc(F)c(N4CC(O)C4)c(Cl)c32)c(F)cc1F	inactive	-21.4%	0.345%	-1.6%	-1.85%		inactive	inactive			inactive	
CC(C)CCC1(O)C(=O)C(C)(C)C(O[C@@H]2O[C@H](CO)[C@@H](O)[C@H](O)[C@H]2O)C(C)(C)C1O (some centres not stated)	inactive	-56.9%	-2.97% [at 29.8 µM]	-3.79%	-2.04%	inactive	inactive	inactive	2.32 µM (active)	inactive	inactive	
C=C[C@H]1[C@H](O[C@@H]2O[C@H](CO)[C@@H](O)[C@H](O)[C@H]2O)OC=C(C(=O)OC)[C@H]1C/C=C(/C=O)[C@@H]1C(C(=O)OC)=CO[C@@H](O[C@@H]2O[C@H](CO)[C@@H](O)[C@H](O)[C@H]2O)[C@@H]1C=C	inactive	-65.2%	0% [at 19.1 µM]	0%	4.52%	inactive	inactive	inactive		inactive	inactive	
C=C1C(=O)O[C@@H]2/C=C(\C)C(=O)/C=C/[C@](C)(O)C[C@@H](OC(=O)C(C)C)[C@@H]12	284 nM (active)	-80.2%	-3.22%	-1.46%	-0.934%	inactive	inactive	inactive		inactive	inactive	
COC(=O)C1=C2Nc3ccccc3C23CCN2CCCC(C(C)O)(C1)C23 (configuration not stated)	inactive	-1.85%	0%	2.66%	-1.29%	inactive	inactive	inactive		inactive		
NCCCNc1ccc(Nc2nccc(Nc3cc(C4CC4)[nH]n3)n2)cc1	515 nM (active)	-13.5%		-57.6%	-35.6%	inactive	inactive	inactive		inactive	inactive	27.1 µM (active)
Cc1cc(N(C)C)ccc1-c1nc2ccc(-c3nc4ccc(N5CCN(C)CC5)cc4[nH]3)cc2[nH]1	258 nM (active)	-4.96%	0%	-5.28%	-3.42%	inactive			2.38 µM (active)	inactive		
CN(C)c1nc(NC2CCC(NC(=O)c3ccc(F)c(F)c3)CC2)nc2ccccc12 (configuration not stated)	6490 nM (active)	-11.9%	0.153%	-27.9%	-21.7%		inactive	inactive		inactive	inactive	
CC(C)c1c2cc(-c3ccnc(NC4CCC(NC5CCOCC5)CC4)n3)ccc2nn1C (configuration not stated)	129 nM (active) and 93.4 nM (active)	-27.8%		-14.6%	-25.7%		9.04 µM (active)	inactive	inactive	inactive	inactive	38.3 µM (active)
CC(=O)OC/C=C(\C)C(CC1C(C)=C(OC(C)=O)C(=O)C2C(C)(C)C(O)CCC12C)OC(C)=O (configuration not stated)	inactive	-67.8%	-2.29% [at 29.8 µM]	-5.45%	-0.876%	inactive	inactive	inactive		inactive		
O=C(O)/C=C/c1ccc(-c2ccc(O)c(C34CC5CC(CC(C5)C3)C4)c2)cc1	145 nM (active)	0.235%	1.42%	-84%	-0.0074%		inactive	inactive	inactive	inactive	inactive	

SMILES	Potency [1]	activity [2]	activity change, negative = inhibition [3]	activity [4]	activity [5]	Potency [6]	Potency [7]	Potency [8]	Potency [9]	Potency [10]	Potency [11]	Potency [3]
CN1CCN(C2CCC(n3cc(-c4ccc(Oc5ccccc5)cc4)c4c(N)ncnc43)CC2)CC1 (configuration not stated)	72.8 nM (active) and 74.2 nM (active)	-15.7%	0%	-13.2%	-72%	inactive	inactive	inactive	inactive	inactive	inactive	
CCc1c(-c2ccccc2)c(-c2ccccc2)nn1-c1ccccc1-c1cccc(OCC(=O)O)c1	inactive	-1.93%	0%	-56%	-7.07%	inactive		inactive	inactive	269 nM (active)	inactive	
Cc1ncc(CCCN(C)C)cc1Nc1ncc2c(n1)-c1ccc(C(F)(F)F)cc1NC(=S)C2	129 nM (active)	-3.05%	2.13%	-20.1%	-4.31%	12.8 µM (active)	inactive	inactive		inactive	inactive	
CC(C)c1nc(-c2ccc(NC(=O)Nc3cccc(C(F)(F)F)c3)c3ccccc23)c2c(N)nccn12	1450 nM (active)	-5.14%	-2.79%	-2.22%	-6.27%	inactive	inactive	inactive		inactive	inactive	
C=C(C)C(=O)OC1CC2(C)OC(=CC2=O)C(=C)CC2OC(=O)C(COC)C12 (configuration not stated)	1790 nM (active)	-94%	-5.17%	-5.26%	-4.08%	inactive	inactive			inactive	inactive	
CC(Oc1cc(-n2cnc3ccc(CN4CCN(C)CC4)cc32)sc1C(N)=O)c1ccccc1C(F)(F)F (configuration not stated)	649 nM (active)	-36.6%		-27.1%	-38.1%	inactive	inactive	inactive	inactive	inactive	inactive	30.4 µM (active)
Cc1ccc([N+](=O)[O-])cc1S(=O)(=O)N(C)/N=C/c1cnc2ccc(Br)cn12	20.6 nM (active) and 74.2 nM (active)	-16.2%		-33.8%	-16.6%	inactive	inactive	inactive		inactive	inactive	30.4 µM (active)
COc1ccc(-c2cnc3ccc(NCc4ccc(S(N)(=O)=O)cc4)nn23)cc1OC	7280 nM (active)	-34.5%		-24.2%	-27.8%	inactive	inactive	inactive		inactive	inactive	38.3 µM (active)
CN(CCc1ccc(Nc2ncc(-c3cccnc3)s2)cc1)Cc1ccccc1	9160 nM (active)	-0.695%	0%	-47.4%	-13.5%		inactive	inactive		inactive		
COc1cc2c(NC3CCN(CC4CCCCC4)CC3)nc(N3CCCN(C(C)C)CC3)nc2cc1OCCCN1CCCCC1	2.3 µM (active) and 3.32 µM (active)	-7.99%	-0.195%	-18.7%	-1.55%	inactive		inactive	inactive	inactive	inactive	
O=C(/C=C/c1ccccc1)OC[C@]12O[C@H]1[C@@H](O)[C@@H]1C=CO[C@@H](O[C@@H]3O[C@H](CO)[C@@H](O)[C@H](O)[C@H]3O)[C@@H]12	inactive	-55.2%	-7.11% [at 29.8 µM]	-5.73%	-4.62%	inactive	inactive	inactive		inactive	inactive	
N#Cc1ccc(-c2cnc3[nH]cc(NC(=O)c4cccnc4)c3c2)cc1	5150 nM (active)	1.05%		2.51%	-6.92%		inactive	inactive		inactive	inactive	inactive
CCN1CCN(Cc2ccc(NC(=O)Nc3ccc(Oc4cc(NC)ncn4)cc3)cc2C(F)(F)F)CC1	3.65 µM (active) and 2.35 µM (active)	-1.25%	0%	-7.66%	-2.63%	inactive	inactive	inactive	inactive	inactive	inactive	
CCN(CC)c1ccc2c(O)c(C=Nc3ccc(CC(=O)O)c(-c4c5c(nc6ccccc46)CCC(C(=O)NN)C5)c3)c(=O)oc2c1 (configuration not stated)	4590 nM (active)	-17%		-14%	-22%	inactive	inactive	6.01 µM (active)		inactive	inactive	34.1 µM (active)
CC(C)c1cc(CNc2nc(Nc3cc(C4CC4)[nH]n3)cc(N3CCN(C)CC3)n2)on1	29 nM (active) and 66.1 nM (active)	-7.12%	-5.05%	-12.7%	-6.69%	inactive	inactive	inactive		inactive		
CCCCc1nc2cc(/C=C/C(=O)NO)ccc2n1CCN(CC)CC	230 nM (active) and 525 nM (active)	-23.3%	4.34%	-2.78%	3.65%		inactive	inactive		inactive	inactive	
CC1(C)CC[C@]2(C(=O)O[C@@H]3O[C@H](CO)[C@@H](O)[C@H](O)[C@H]3O)CC[C@]3(C)C(=CCC4[C@@]5(C)C[C@@H](O)[C@H](O)C(C)(C)C5CC[C@]43C)C2[C@@H]1O (some centres not stated)	inactive	-85.2%	-2.23% [at 19.1 µM]	-0.101%	-0.0843%	inactive	inactive	inactive		inactive		
COc1cc(NC(=O)Nc2cccc(CNC(=O)O[C@H]3CCOC3)c2)ccc1-c1cnco1	728 nM (active)	-5.78%	-0.888%	-9.19%	-5.11%	inactive	inactive	inactive	inactive	inactive	inactive	
